Compounds with a hit are over-represented: about 2.3% of the library has one in this group of screens.
ADAM17 inh = ADAM17 inhibitors, primary screen, biochemical, QFRET; Disintegrin and metalloproteinase domain-containing protein 17 (Homo sapiens), P78536; recombinant ADAM17, EDANS/DABCYL FRET peptide cleavage; inhibition, % at 6.95 µM; 0.83% of 370,000 active; AID 720648, 2013;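 active = inhibition above the mean of compounds lying between control limits plus 3 SD, set per campaign, cut at about 8.5% in these data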;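 note: 0% = DMSO-only wells as the low control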
proKLK7 act = proKLK7 zymogen activators, primary screen, biochemical, fluorescence intensity. purified proKLK7, EDANS-DABCYL substrate fluorescence; 100% is mature enzyme control, 0% vehicle. activation, % at 7 µM. 0.9% of 370,000 active. AID 652039, 2013;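 active = activation above the mean of all tested compounds plus 3 SD, computed per campaign excluding outliers beyond control limits, cut at about 13% in these data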
Target sequence (P49862 whole entry, looked up): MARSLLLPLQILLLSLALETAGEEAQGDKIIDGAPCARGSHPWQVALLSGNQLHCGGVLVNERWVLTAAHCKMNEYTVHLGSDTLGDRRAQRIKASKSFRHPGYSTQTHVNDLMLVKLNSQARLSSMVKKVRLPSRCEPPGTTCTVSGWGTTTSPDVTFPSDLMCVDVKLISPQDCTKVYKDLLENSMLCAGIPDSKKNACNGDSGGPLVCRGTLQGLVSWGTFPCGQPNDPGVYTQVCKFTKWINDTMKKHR
ADAM10 inh = human ADAM10 inhibitors, primary screen, biochemical, QFRET, HTS; 0.62% of 370,000 active; AID 720582, 2013; Disintegrin and metalloproteinase domain-containing protein 10 (Homo sapiens), O14672; inhibition, % at 7 µM; recombinant ADAM10, EDANS/DABCYL FRET peptide cleavage, 3 h;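 active = inhibition above a per-campaign cutoff equal to the mean of compounds falling between control-based bounds plus 3 SD, cut at about 20% in these data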;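 note: 0% = DMSO wells while the 100% control is not disclosed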
V-ATPase pH = regulators of yeast V-ATPase proton pumping, primary screen, pHLuorin cytosolic pH fluorescence; AID 504577, 2011; 0.37% of 350,000 active; response, % at 10 µM; S. cerevisiae; in the data active = response mostly above about 7.3%, no sharp cut-off; inactive = mostly below about 5.4%; note: actives read high
ADAM10 counter = ADAM10 inhibitors, counter-screen for ADAM17 exosite inhibitor project, biochemical, FRET, human ADAM10 | inhibition, % at 6.95 µM | shares compounds with ADAM17 inh | 47% of 2,900 active | recombinant ADAM10, EDANS/DABCYL FRET peptide cleavage, 3 h;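 active = mean inhibition over the triplicate runs exceeds the activity threshold set in the earlier primary screen, cut at about 20% in these data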;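 note: 0% = DMSO wells and 100% = marimastat wells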
ADAM17 confirm = ADAM17 inhibitors, hit retest, confirmation, biochemical, QFRET peptide cleavage; shares compounds with ADAM17 inh; recombinant ADAM17, EDANS/DABCYL QFRET peptide cleavage; inhibition, % at 6.95 µM; 65% of 2,900 active; AID 743257, 2014;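 active = mean inhibition across replicates above the hit cutoff set in the primary screen, cut at about 8.5% in these data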;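 note: 0% = DMSO wells and 100% = marimastat wells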
* hit, by the source's call; / = not tested or not shown.

SMILES	ADAM17 inh	proKLK7 act	ADAM10 inh	V-ATPase pH	ADAM10 counter	ADAM17 confirm
CCCCn1c(SCC(=O)NC(C)CC)nc2ccc(N3CCOCC3)cc2c1=O (stereo not given)	-15.9	1.9	-68.2	-5.2	/	/
COc1ccc(CNS(=O)(=O)/C=C/c2ccc(OC)cc2CNC(=O)OC(C)(C)C)cc1	9.4*	-0.3	11.3	/	23.5*	9.7*
CCOC(=O)C1Cc2c([nH]c3ccccc23)C(C)N1 (stereo not given)	-5.9	0.6	-9.3	-1.1	/	/
O=C(OC12CCCN(C1)/C(=C/c1cccc(Cl)c1)C2)C1CCCC1 (stereo not given)	-1.3	-0.8	-0.9	/	/	/
O=C(Cc1noc2ccccc12)NNC(=S)Nc1ccc(Cl)cc1	12.2*	-0.1	13.7	5.0	3.2	0.8
Cc1c(Cl)cccc1NC(=S)NCCC(C)C	-3.9	-0.2	-0.8	-1.8	/	/
Nc1nc(CSC(=S)N2CCN(c3ccccc3)CC2)nc(Nc2ccccc2)n1	9.2*	0.3	16.9	-2.4	24.4*	15.6*
COC(=O)[C@]12C[C@H](CC(=O)NCc3cccc4ccccc34)C(=O)N(Cc3cccc4ccccc34)C1=C[C@H](COCc1ccccc1)O[C@@H]2C	4.3	0.1	12.5	/	/	/
COC(=O)[C@H](CC(C)C)N(CCc1cn(Cc2ccccc2)nn1)S(=O)(=O)c1ccccc1Br	8.7*	0.3	14.0	/	17.0	12.3*
COC(=O)[C@@]12C[C@@H](CC(=O)NCc3ccccc3)C(=O)N(Cc3cccc4ccccc34)C1=CCC(C)(C)C2	9.1*	0.6	17.0	/	14.8	6.2
CC(=O)c1c(O)ccc2c(-c3ccccc3)cc(=O)oc12	-11.8	5.5	-39.4	-0.3	/	/
CCC(C)c1ccc(O)c(NC(=O)c2cncc(Br)c2)c1 (stereo not given)	10.4*	-0.6	18.9	-2.6	13.5	9.8*
CCn1nc(C)c(/C=N/NC(=S)Nc2ccc(Cl)cc2Cl)c1C	8.7*	0.4	16.6	0.9	9.1	3.4
Cc1ccccc1NC(=O)CN1C(=O)CCSc2ccccc21	1.3	0.3	2.3	/	/	/
CC1=NN(c2ccccc2)C(=O)C1=Cc1ccccc1	-3.7	0.7	-8.9	1.7	/	/
Cc1ccc(S(=O)(=O)NC(C)CCc2ccccc2)cc1 (stereo not given)	9.5*	0.2	7.5	3.0	2.4	5.8
CC(=O)OCC(=O)[C@@]12OC3(CCCC3)O[C@@H]1C[C@H]1[C@@H]3CCC4=CC(=O)C=C[C@]4(C)[C@@]3(F)[C@@H](O)C[C@@]12C	8.7*	0.7	19.0	-4.8	8.2	5.9
CCOc1ccc(Oc2ccc(NS(=O)(=O)c3cc(C(=O)O)ccc3Cl)cc2)cc1	14.0*	-0.7	-1.3	-2.7	4.6	11.0*
O=C(NC(Cc1ccccc1)C(=O)N1CCCCC1)c1ccccc1 (stereo not given)	9.3*	-0.1	2.1	-2.8	8.1	5.3
COc1nnc(-c2ccc(C(=O)N3C[C@@H]4C[C@H](C3)c3cccc(=O)n3C4)cc2)c2ccccc12	9.6*	-0.4	4.1	-1.0	0.6	6.6
CC(=O)N1c2cc(S(=O)(=O)Nc3c(C)n(C)n(-c4ccccc4)c3=O)c(Br)cc2CC1C (stereo not given)	-3.0	0.1	-2.7	/	/	/
CCOC(=O)c1cn2c(C)cccc2n1	1.9	-0.2	-1.1	-0.1	/	/
CCOC(=O)C1=CCN(S(=O)(=O)c2ccc(Br)cc2)C1c1ccc(Br)cc1 (stereo not given)	3.7	-0.5	-6.9	/	/	/
Cc1ccccc1-c1nnn(Cc2ccc(F)cc2Cl)n1	10.2*	-2.1	10.9	-0.8	18.1	11.2*
COc1cccc(NC(=S)N/N=C2/CCCCc3ccccc32)c1	9.2*	-0.6	7.5	1.5	7.5	4.9
O=C(COc1ccc2ccc(=O)oc2c1)NC1CCCC1	-25.2	0.9	-108.8	-0.6	/	/

From PubChem
